Results as given in ChEMBL document CHEMBL3433997, “St. Jude Leishmania screening dataset” (2016).

Legend:
Type in all cases: functional
[1] = biological target: Solute carrier family 2, facilitated glucose transporter member 1 (Homo sapiens) (UniProt P11166); assay: ST_JUDE_LEISH: Cytotoxicity at 2uM final concentration against transgenic Leishmania Mexicana promastigotes LmGLUT1 that are glucose transport deficient and complemented with the human glucose transporter GLUT1. Activity is measured by DNA content using SYBR green in vitro
Chain of Solute carrier family 2, facilitated glucose transporter member 1 (Homo sapiens) (P11166 whole entry): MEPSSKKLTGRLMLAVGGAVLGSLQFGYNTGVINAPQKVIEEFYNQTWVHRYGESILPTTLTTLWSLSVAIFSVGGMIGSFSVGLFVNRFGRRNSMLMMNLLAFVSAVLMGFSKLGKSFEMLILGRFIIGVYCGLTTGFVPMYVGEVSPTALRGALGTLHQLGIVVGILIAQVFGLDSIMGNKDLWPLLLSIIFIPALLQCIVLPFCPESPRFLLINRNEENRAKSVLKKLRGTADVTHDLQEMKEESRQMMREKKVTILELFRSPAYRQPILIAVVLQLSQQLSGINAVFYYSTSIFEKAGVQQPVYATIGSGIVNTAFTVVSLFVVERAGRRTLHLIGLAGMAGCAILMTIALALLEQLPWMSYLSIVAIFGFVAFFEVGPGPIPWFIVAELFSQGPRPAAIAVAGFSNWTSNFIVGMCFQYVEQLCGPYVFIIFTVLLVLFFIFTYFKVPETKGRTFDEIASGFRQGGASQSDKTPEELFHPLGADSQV

[2] = biological target: Hexose transporter 1 (Plasmodium falciparum) (UniProt O97467); assay: ST_JUDE_LEISH: Cytotoxicity at 2uM final concentration against transgenic Leishmania Mexicana promastigotes LmPfHT that are glucose transport deficient and complemented with the Plasmodium falciparum hexose transporter. Activity is measured by DNA content using SYBR green in vitro
[3] = biological target: Glucose transporter (Leishmania mexicana) (UniProt O61059); assay: ST_JUDE_LEISH: Cytotoxicity at 2uM final concentration against transgenic Leishmania Mexicana promastigotes LmGT2 that are glucose transport deficient and complemented with the L. Mexicana glucose transporter 2. Activity is measured by DNA content using SYBR green in vitro

Row | Compound | inhibition [1] [%] | inhibition [2] [%] | inhibition [3] [%]
1 | Cc1cc(N(C)CCCN2CCCCC2)nc(Nc2ccc(Cl)cc2)n1 | 0.51 | 2.38 | 2.88
2 | CC(CN(C)C)C(=O)Nc1ccc(-c2csc(-c3nc4ccccc4[nH]3)c2)cc1 (stereo unspecified) | 0.09 | 3.49 | 3.09
3 | CC1CCN(C(=O)[C@H](Cc2c[nH]c3ccccc23)NS(=O)(=O)c2ccc(Cl)cc2)CC1 | 1.32 | 2.42 | 13.7
4 | N#Cc1ccc2[nH]c(-c3cc(-c4cccc(F)c4)cnc3N)nc2c1 | 6.56 | 7.71 | 3.77
5 | COc1ccc(C=Cc2ccc(-c3c(C)[nH]c(C)c(Cl)c3=O)cc2)cc1OC | -0.83 | -2.94 | 0.92
6 | NC(=O)c1cccc(C(=O)Nc2cccc(-c3cccc(-c4nc5cc(F)ccc5[nH]4)c3)c2)c1 | -0.39 | 0.68 | -0.72
7 | CCCOc1ccccc1C(=O)Nc1nonc1-c1ccc(OCC)c(OCC)c1 | 0.74 | 0.51 | 0.93
8 | N#Cc1ccc(N2CCN(C(=O)c3cccc(-c4noc(C(F)(F)F)n4)c3)CC2)nc1 | 0.27 | 0.91 | -0.23
9 | Cn1nc(-c2ccc(CNC3CCc4ccccc43)cc2)c2cnc(NCCCN3CCCC3)nc21 (stereo unspecified) | 7.46 | 13.8 | 8.91
10 | NS(=O)(=O)c1cccc(Nc2nc(N[C@@H]3CCNC3)nc3cc[nH]c(=O)c23)c1 | 4.84 | 2.08 | -3
11 | O=C(Nc1ccc(-c2ccccc2)cc1)Nc1cccc(Cn2cnc(N3CCCNCC3)cc2=O)c1 | 5.12 | 4.17 | 4.86
12 | Cc1cc(CN2CCC(Nc3ncc(-c4ccsc4)c4nc(C(F)(F)F)ccc34)CC2)no1 | 5.49 | 6.03 | 5.5
